Results published in PubChem BioAssay.
“And” between values parts separate entries of the source, which are not always exact repeats. Equal values may be shown once. The source made the active and inactive calls.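 The calls were made as follows, unless noted: active = inhibition at or above 50% relative to wild type and mutant plate controls; inactive = inhibition below 50%.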

Experiments:
[1] = inhibitors of TNFa-induced NFkB p65 translocation, primary screen, imaging, HUVEC, MLSMR starter and 10KST1 sets (AID 438;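 active = inhibition above 20% together with a positive visual image hit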;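 also: compound added about 3h40 before a 20 min TNFalpha stimulation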;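 as to inhibition: signal is the nuclear over cytoplasmic p65 intensity ratio per well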); details: HUVEC TNFa-induced p65 nuclear translocation; cell count: measured here: nuclei count (cytotoxicity indicator), at 2.08 µM; inhibition: at 2 µM, stronger effect = higher value, 0% TNFa-plus-vehicle, 100% no-TNFa wells
[2] = inhibitors of mutant huntingtin aggregation, primary screen, imaging, exon1htt(103Q)mCFP cells, high-content imaging (AID 483;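 active = visual image review flags a hit and inhibition of aggregation exceeds 20%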;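 also: compound exposure lasted 3 days before fixation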;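 as to nuclei count: percent of the per-plate median nuclei count of sample wells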); details: exon1htt(103Q)mCFP cell line, aggregate imaging, at 2 µM; inhibition of aggregation: stronger effect = higher value; nuclei count: measured here: cell count, toxicity
[3] = inhibitors of E-selectin induction by TNFa, primary screen, imaging, HUVEC, immunofluorescence, MLSMR starter and 10KST1 sets (AID 487;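 active = visually confirmed hit in the image check and inhibition above 20%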;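 as to inhibition: signal is fraction of cell area covered by stained E-selectin grains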;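 as to nuclei count: 100% = median nuclei count of all wells on the same plate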); details: HUVEC TNFalpha-induced E-selectin immunofluorescence imaging, at 2 µM; inhibition: stronger effect = higher value; nuclei count: measured here: cell number, toxicity
[4] = DUSP6 inhibitors restoring Erk phosphorylation by chemical complementation, primary imaging in DUSP6-transfected HeLa (AID 609;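 active = compounds giving at least 50% inhibition in the cell-based MKP-3 phosphatase rescue imaging test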;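 as to inhibition: phospho-Erk level distribution per well compared with pooled transfected vehicle control wells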); details: HeLa MKP-3 transfected, phospho-Erk imaging KS statistic, at 10 µM, cells stimulated with TPA for 15 min
[5] = biological target: Dual specificity protein phosphatase 6 (Homo sapiens) (UniProt Q16828); experiment: as above; details: HeLa MKP-3 transfected, phospho-Erk imaging KS statistic; at 10 µM; stronger effect = higher value; cells stimulated with TPA for 15 min
[6] = biological target: Voltage-gated potassium channel subunit beta-2 (Rattus norvegicus) (UniProt P62483); experiment: KvBeta enzyme negative modulators, primary screen, biochemical, NADPH fluorescence (AID 622;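 active = fluorescence slope higher than the sample average by over 3 SD, cut at about -0.22 in these data, passing the limit was not always enough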;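 also: slope of raw intensity against log time taken from 70 to 1610 s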); details: recombinant KvBeta, 4-cyanobenzaldehyde reduction, at 10 µM, stronger effect = higher value
[7] = biological target: Voltage-gated potassium channel subunit beta-2 (Rattus norvegicus) (UniProt P62483); experiment: KvBeta positive modulators, primary screen, biochemical, NADPH fluorescence (AID 623;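 active = NADPH fluorescence slope more negative than the mean of all samples by about 3 SD, 99.7% confidence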;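 also: fluorescence intensity change per second fitted from 20 to 320 s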); details: Recombinant KvBeta, NADPH fluorescence decrease slope, 10 min; at 10 µM; stronger effect = lower value
[8] = biological target: Alpha-2C adrenergic receptor (Homo sapiens) (UniProt P18825); experiment: modulators of alpha2C/GIRK thallium flux, primary screen, cell-based, HEK293 alpha2C/GIRK1/2 (AID 624;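 active = fluorescence slope after compound addition differing from the mean of all screened samples at 99.7% confidence, in either direction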;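 also: slope of fluorescence ratio to pre-addition baseline per second over 15 to 24 s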); details: thallium flux BTC fluorescence, at 10 µM, actives lie on both sides
[9] = inhibitors of larval lipid processing in zebrafish, primary screen, whole organism, PED6 fluorescence, gall bladder and intestine (AID 686;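 active = a full or partial loss of lipid-probe fluorescence in the fish gall bladder, intestine or both, judged by eye; inactive = no fluorescence loss, or compound toxic to the fish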;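 also: larvae 5 to 7 days old with five fish per well; signal comes from phospholipase A2 cleavage of quenched PED6 carried via bile; overnight exposure to compound and PED6 before scoring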); details: Zebrafish larvae PED6 lipid processing, fluorescence scoring; screened at 20 µM (by protocol)
[10] = inhibitors of Chlamydomonas gravitaxis, primary screen, whole organism, Chlamydomonas reinhardtii, WT vs cilia-less mutant, absorbance, 96-well (AID 463189); details: OD600 absorbance, 2 days, at 10 µM, stronger effect = higher value;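 also: 0% = wild type cc124 cells in DMSO and 100% = ciliumless bld1 mutant cells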
[11] = inhibitors of Sendai virus-induced IRF3 signaling, primary screen, TLR/RLR signaling modifier project, cell-based, Sendai virus stimulus, luciferase, 10K MLSCN set (AID 602276;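 active = inhibition at or above 50% at 10 µM; inactive = inhibition below 50%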;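 also: firefly luciferase from ISG56 promoter only with Renilla not read in this screen; 0% = Sendai virus plus DMSO and 100% = medium plus DMSO without virus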); details: HEK293 RL24 IRF3 luciferase reporter, at 10 µM, stronger effect = higher value
[12] = inhibitors of poly I:C-induced TLR3 signaling, primary screen, cell-based, poly I:C stimulus, luciferase, 10K MLSCN set (AID 602277;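 active = inhibition of the reporter signal at or above 50%; inactive = inhibition below 50%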); details: HEK293-TLR3 RL24 IRF3 luciferase reporter, at 10 µM, stronger effect = higher value
[13] = measured here: cell density z-score
[14] = measured here: nuclear c-Myc green intensity z-score
[15] = measured here: nuclear pErk red intensity z-score, stronger effect = higher value

Sequence of Voltage-gated potassium channel subunit beta-2 (Rattus norvegicus) (P62483 whole entry, looked up): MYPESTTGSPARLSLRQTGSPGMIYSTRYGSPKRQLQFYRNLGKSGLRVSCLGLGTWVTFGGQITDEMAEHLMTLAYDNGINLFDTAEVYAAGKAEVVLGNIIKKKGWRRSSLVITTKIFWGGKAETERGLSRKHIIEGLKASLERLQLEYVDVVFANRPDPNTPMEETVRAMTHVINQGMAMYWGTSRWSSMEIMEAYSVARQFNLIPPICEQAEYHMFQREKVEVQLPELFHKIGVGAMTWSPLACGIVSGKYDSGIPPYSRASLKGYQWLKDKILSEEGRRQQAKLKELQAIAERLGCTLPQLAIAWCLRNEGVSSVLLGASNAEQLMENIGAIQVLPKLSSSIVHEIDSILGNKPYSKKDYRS
Sequence of Dual specificity protein phosphatase 6 (Homo sapiens) (Q16828 whole entry, looked up): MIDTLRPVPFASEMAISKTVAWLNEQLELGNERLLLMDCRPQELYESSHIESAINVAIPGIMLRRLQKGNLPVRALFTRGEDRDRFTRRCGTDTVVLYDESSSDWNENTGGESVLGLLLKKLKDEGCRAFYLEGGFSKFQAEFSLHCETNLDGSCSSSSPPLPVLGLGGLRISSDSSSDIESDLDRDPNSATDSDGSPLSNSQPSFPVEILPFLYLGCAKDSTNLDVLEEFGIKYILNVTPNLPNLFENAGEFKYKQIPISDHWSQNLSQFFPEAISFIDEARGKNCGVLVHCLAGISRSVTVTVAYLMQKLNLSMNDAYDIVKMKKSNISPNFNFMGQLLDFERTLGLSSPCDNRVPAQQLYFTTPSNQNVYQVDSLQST
Sequence of Alpha-2C adrenergic receptor (Homo sapiens) (P18825 whole entry, looked up): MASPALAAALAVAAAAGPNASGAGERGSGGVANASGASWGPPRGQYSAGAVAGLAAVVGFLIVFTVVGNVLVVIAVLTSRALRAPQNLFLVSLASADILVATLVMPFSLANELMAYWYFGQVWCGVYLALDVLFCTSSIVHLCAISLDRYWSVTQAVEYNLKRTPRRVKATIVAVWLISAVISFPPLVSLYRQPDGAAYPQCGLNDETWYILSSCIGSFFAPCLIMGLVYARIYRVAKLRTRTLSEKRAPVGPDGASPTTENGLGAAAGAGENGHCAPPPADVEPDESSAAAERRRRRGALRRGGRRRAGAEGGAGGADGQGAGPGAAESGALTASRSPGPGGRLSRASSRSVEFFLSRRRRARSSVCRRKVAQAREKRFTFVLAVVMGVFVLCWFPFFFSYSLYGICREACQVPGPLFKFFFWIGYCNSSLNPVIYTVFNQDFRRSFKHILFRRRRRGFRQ

NC(=O)c1cc(-c2ccccc2)nc(Oc2ccccc2)n1
cell count [1]: 472
inhibition [1]: -18.1% (inactive)
inhibition of aggregation [2]: 8.5% (inactive)
nuclei count [2]: 99%
inhibition [3]: -13.2% (inactive)
nuclei count [3]: 109%
z-score [4, 13]: -0.736
z-score [4, 14]: -0.523
z-score [4, 15]: 0.468
inhibition [5]: 6.51% (inactive)
fluorescence slope [6]: -0.53 (inactive)
NADPH fluorescence slope [7]: -8.3e-05 (inactive)
slope [8]: 0.00808 (inactive)
outcome [9]: inactive
inhibition [10]: -1.45% (inactive)
inhibition [11]: 13.4% (inactive)
inhibition [12]: 1.65% (inactive)

N=c1ncn(CC(O)CN2CCOCC2)c2nc(N3CCOCC3)[nH]c12 (stereo not given)
cell count [1]: 536
inhibition [1]: -23.6% (inactive)
inhibition of aggregation [2]: 20.3% (inactive)
nuclei count [2]: 88.8%
inhibition [3]: -90.1% (inactive)
nuclei count [3]: 124%
z-score [4, 13]: 0.636
z-score [4, 14]: -1.17
z-score [4, 15]: 0.315
inhibition [5]: 17.3% (inactive)
fluorescence slope [6]: -0.517 (inactive)
NADPH fluorescence slope [7]: -2.5e-05 (inactive)
slope [8]: 0.00808 (inactive)
outcome [9]: inactive
inhibition [10]: 17.5% (inactive)
inhibition [11]: -19.8% (inactive)
inhibition [12]: -9.49% (inactive)

CCOC(=O)C1=C(C)N=C2SC(C)C(=O)N2C1c1cccc(F)c1 (stereo not given)
cell count [1]: 400
inhibition [1]: -2.2% (inactive)
inhibition of aggregation [2]: 9.9% (inactive)
nuclei count [2]: 102%
inhibition [3]: -10.3% (inactive)
nuclei count [3]: 139%
z-score [4, 13]: -0.692
z-score [4, 14]: 0.668
z-score [4, 15]: 0.0738
inhibition [5]: 5.42% (inactive)
fluorescence slope [6]: -0.448 (inactive)
NADPH fluorescence slope [7]: -0.000135 (inactive)
slope [8]: 0.00424 (inactive)
outcome [9]: inactive
inhibition [10]: -0.443% (inactive)
inhibition [11]: 25.4% (inactive)
inhibition [12]: 20.1% (inactive)

Cc1c(Cl)cccc1Nc1ccccc1C(=O)O
cell count [1]: 612
inhibition [1]: -8.8% (inactive)
inhibition of aggregation [2]: 17.9% (inactive)
nuclei count [2]: 108%
inhibition [3]: -156% (inactive)
nuclei count [3]: 129%
z-score [4, 13]: -0.93
z-score [4, 14]: -0.312
z-score [4, 15]: 1.31
inhibition [5]: 5.42% (inactive)
fluorescence slope [6]: -0.466 (inactive)
NADPH fluorescence slope [7]: -4.7e-06 (inactive)
slope [8]: 0.00655 (inactive)
outcome [9]: inactive
inhibition [10]: -6.31% (inactive)
inhibition [11]: 4.32% (inactive)
inhibition [12]: 19.5% (inactive)

Clc1ccc(Cl)c(-c2ccc(/C=N/c3ncn[nH]3)o2)c1
cell count [1]: 439
inhibition [1]: -0.4% (inactive)
inhibition of aggregation [2]: 6.2% (inactive)
nuclei count [2]: 104%
inhibition [3]: -127% (inactive)
nuclei count [3]: 122%
z-score [4, 13]: -0.606
z-score [4, 14]: -0.195
z-score [4, 15]: 1.4
inhibition [5]: -4.27% (inactive)
fluorescence slope [6]: -0.438 (inactive)
NADPH fluorescence slope [7]: -5.6e-05 (inactive)
slope [8]: 0.0057 (inactive)
outcome [9]: inactive
inhibition [10]: 73.7% (active)
inhibition [11]: 13.4% (inactive)
inhibition [12]: 18.3% (inactive)

COc1cccc(-c2nnc3sc(-c4ccc(C)cc4)nn23)c1
cell count [1]: 634
inhibition [1]: 3.3% (inactive)
inhibition of aggregation [2]: 11.6% (inactive)
nuclei count [2]: 77.9%
inhibition [3]: -24.2% (inactive)
nuclei count [3]: 121%
z-score [4, 13]: -0.746
z-score [4, 14]: -0.965
z-score [4, 15]: 1.01
inhibition [5]: -4.27% (inactive)
fluorescence slope [6]: -0.414 (inactive)
NADPH fluorescence slope [7]: -0.000137 (inactive)
slope [8]: 0.00537 (inactive)
outcome [9]: inactive
inhibition [10]: 5.03% (inactive)
inhibition [11]: 2.84% (inactive)
inhibition [12]: 34.9% (inactive)

N#C/C(=C\c1ccc(O)c(O)c1)C(=O)NCCCc1ccccc1
cell count [1]: 629
inhibition [1]: 3.7% (inactive)
inhibition of aggregation [2]: -14.6% (inactive)
nuclei count [2]: 98.2%
inhibition [3]: -94.6% (inactive)
nuclei count [3]: 131%
z-score [4, 13]: 1.89
z-score [4, 14]: 0.253
z-score [4, 15]: -0.466
inhibition [5]: 16.8% (inactive)
fluorescence slope [6]: -0.49 (inactive)
NADPH fluorescence slope [7]: -5.4e-05 (inactive)
slope [8]: 0.00485 (inactive)
outcome [9]: inactive
inhibition [10]: 2.27% (inactive) and -1.78% (inactive)
inhibition [11]: -14.9% (inactive)
inhibition [12]: -17.2% (inactive)

Cc1ncc([N+](=O)[O-])n1CC(O)CCl (stereo not given)
cell count [1]: 546
inhibition [1]: -5% (inactive)
inhibition of aggregation [2]: -12.8% (inactive)
nuclei count [2]: 100%
inhibition [3]: -91.7% (inactive)
nuclei count [3]: 114%
z-score [4, 13]: 0.947
z-score [4, 14]: -1.73
z-score [4, 15]: -1.47
inhibition [5]: 3.45% (inactive)
fluorescence slope [6]: -0.5 (inactive)
NADPH fluorescence slope [7]: 2.8e-05 (inactive)
slope [8]: 0.00498 (inactive)
outcome [9]: inactive
inhibition [10]: -0.632% (inactive)
inhibition [11]: -0.807% (inactive)
inhibition [12]: 16.6% (inactive)

CCCCOc1ccc(C(=O)Nn2cnnc2)cc1
cell count [1]: 491
inhibition [1]: -0.8% (inactive)
inhibition of aggregation [2]: 14.2% (inactive)
nuclei count [2]: 96.9%
inhibition [3]: -83.6% (inactive)
nuclei count [3]: 100%
z-score [4, 13]: -0.477
z-score [4, 14]: -1.53
z-score [4, 15]: -0.77
inhibition [5]: -8.27% (inactive)
fluorescence slope [6]: -0.32 (inactive)
NADPH fluorescence slope [7]: -2.1e-05 (inactive)
slope [8]: 0.00306 (inactive)
outcome [9]: inactive
inhibition [10]: 0.154% (inactive)
inhibition [11]: 9.75% (inactive)
inhibition [12]: 15.4% (inactive)

CCC1=C(C(=O)OC)C(c2cc(OC)ccc2OC)C(C#N)=C(N)O1 (stereo not given)
cell count [1]: 296
inhibition [1]: -8.8% (inactive)
inhibition of aggregation [2]: 6.8% (inactive)
nuclei count [2]: 106%
inhibition [3]: -58% (inactive)
nuclei count [3]: 129%
z-score [4, 13]: 1.11
z-score [4, 14]: 0.712
z-score [4, 15]: -2.04
inhibition [5]: 5.65% (inactive)
fluorescence slope [6]: -0.478 (inactive)
NADPH fluorescence slope [7]: -0.000233 (inactive)
slope [8]: 0.00469 (inactive)
outcome [9]: inactive
inhibition [10]: -0.583% (inactive)
inhibition [11]: 17% (inactive)
inhibition [12]: 24% (inactive)
